NS1 function inh: qHTS Assay for Inhibitors of Influenza NS1 Protein Function; Potency, µM (titrated, usually from 46.1 µM), without a hit: at the top dose activity, positive = more growth; AID 2326, 2010; 270,000 tested, 0.4% active; calls by dose curve; also: potency is read from the fitted curve at half-maximal effect; actives are rising curves; nearly all actives have a fitted effect of over 50% in size
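Read-out: OD600 growth recovery of NS1-expressing budding yeast. Cells grown overnight at 30C in -URA glucose medium, washed, resuspended and diluted 1:100 in 2% galactose assay medium, pH 6.0. Same strain lacking NS1 served as positive control.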
Pf growth 96h: Primary qHTS for delayed death inhibitors of the malarial parasite plastid, 96 hour incubation | Potency, µM (highest dose often 28.7 µM), for the others: at the top dose activity change, negative = inhibition, actives largely listed as inhibitors | P. falciparum luciferase reporter growth, 96 h | 320,000 tested, 6.9% active; also: potency is read from the fitted curve at half-maximal effect; % is scaled to controls: 0 for no effect and ±100 for the full control effect
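96 h incubation, 37 C, 5% CO2, of luciferase-reporter P. falciparum-infected RBCs (2% hematocrit, 0.05% parasitemia final) with test compounds; endpoint luminescence.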
Shiga toxin inh: A qHTS for Small Molecule Inhibitors of Shiga Toxin; Vero cells, Shiga toxin protein synthesis inhibition reporter; inhibition, % at 38.7 µM; 290,000 tested, 9.2% active; AID 2315, 2010; in the data active = inhibition mostly above about 28%, no sharp cut-off; inactive = mostly below about 43%; also: 0% is about no effect
Pf growth 48h: Primary qHTS for delayed death inhibitors of the malarial parasite plastid, 48 hour incubation | P. falciparum luciferase growth in erythrocytes, 48 h | Potency, µM (titrated, usually from 28.7 µM), for the others: top-dose activity change, negative = inhibition, usual class: inhibitors | 310,000 tested, 5.9% active | AID 504832, 2011; also: potency is read from the fitted curve at half-maximal effect; % is scaled to controls: 0 for no effect and ±100 for the full control effect
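A one-generation exposure of luciferase-tagged malaria parasites in RPMI 1640/Albumax erythrocyte culture, 37 C and 5% CO2. Inhibition is inferred from decreased luminescence after adding detection reagent.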
CHX counter: Cycloheximide Counterscreen for Small Molecule Inhibitors of Shiga Toxin. cell reporter, cycloheximide protein synthesis inhibition counterscreen. max response, %. 300,000 tested, 12% active. AID 2314, 2010; in the data active = max response mostly above about 13%, no sharp cut-off; inactive = mostly below about 14%; also: read at 38.3 µM for the half of the compounds with a filed dose; 0% is about no effect
Sm TGR inh: qHTS Assay for the Inhibitors of Schistosoma Mansoni Peroxiredoxins | Potency, µM (titrated, usually from 114 µM), for the others: at the highest dose activity change, negative = inhibition, actives largely listed as inhibitors | 360,000 tested, 3% active | Schistosoma mansoni thioredoxin glutathione reductase (TGR), Q962Y6 | purified TGR, DTNB reduction, TNB absorbance 405 nm; also: potency is read from the fitted curve at half-maximal effect; % is scaled to controls: 0 for no effect and ±100 for the full control effect; nearly all actives have a fitted effect of over 60% in size
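TGR 20 nM + NADPH 100 uM (dispensed conc.), cpd preinc 15 min RT; start with NADPH (500 uM addition) then DTNB (15 mM addition). Kinetic TNB absorbance, 405 nm filter. Four-parameter Hill fit across titration.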
Numbers without * were called inactive; [ ] = another dose, or the depositor's remark. The list is not random: actives were taken first. Their share in the collection is about 21%. Unless noted, calls follow the shape of the dose curve; as a rule, active = well fitted curve in the direction sought with a large enough effect; inconclusive = small, poorly fitted or top-dose-only effect, or another doubt; inactive = no such curve, though single readings can be large; an effect the other way counts as inactive or inconclusive.

`O=C(NCc1cccs1)c1ccc2c(c1)N(Cc1cccc(F)c1)C(=O)c1ccccc1S2` gave Sm TGR inh 5%.
`C/C(=N\NC(=O)c1ccccc1)c1ccccc1F` gave NS1 function inh -6%, Pf growth 96h 408%, Shiga toxin inh 87*, Pf growth 48h 424%, CHX counter 26* and Sm TGR inh -1%.
`Cc1cccc(NC(=O)COC(=O)c2cccc3c2C(=O)c2ccccc2C3=O)c1C` gave NS1 function inh 10%, Pf growth 96h 10µM*, Shiga toxin inh -12, Pf growth 48h -25%, CHX counter -2 and Sm TGR inh -8%.
For COC(=O)Nc1ccc2c(c1)N(C(=O)CCN1CCN3CCCC3C1)c1ccccc1CC2 (stereo not given) the results were NS1 function inh 3%, Pf growth 96h inconclusive, Shiga toxin inh -2, Pf growth 48h -28%, CHX counter -4 and Sm TGR inh -8%.
Screening Cc1cc(C)[n+](C2C3CC4CC(C3)CC2C4)o1 (stereo not given) returned NS1 function inh 19%, Pf growth 96h 1.9µM*, Shiga toxin inh 10, Pf growth 48h inconclusive, CHX counter 4 and Sm TGR inh -3%.
Screening COc1cccc(S(=O)(=O)NCc2ccc(C(=O)N3CCN(C)CC3)cc2)c1 returned NS1 function inh 7%, Pf growth 96h 0%, Shiga toxin inh -7, Pf growth 48h 1%, CHX counter -1 and Sm TGR inh -25%.
O=C(NC(=S)NNC(=O)c1cccs1)c1ccccc1 was read as NS1 function inh -99%, Pf growth 96h inconclusive, Shiga toxin inh 33, Pf growth 48h -25%, CHX counter 11* and Sm TGR inh 50µM*.
Cc1cc(NC(=O)CSc2nc3cc(Cl)ccc3o2)no1 was read as NS1 function inh 0%, Pf growth 96h 56%, Shiga toxin inh -7, Pf growth 48h 8.3µM*, CHX counter -3 and Sm TGR inh 6%.
Cc1cc(C(=O)COC(=O)COc2ccccc2C#N)c(C)n1CC1CCCO1 (stereo not given) was read as Pf growth 96h 15%, Pf growth 48h 12% and Sm TGR inh 2%.
Cc1nonc1NC(=O)c1ccc(Cl)c(S(=O)(=O)N2CCCCC2)c1 was read as NS1 function inh -7%, Pf growth 96h 2.6µM*, Shiga toxin inh 4, Pf growth 48h -6%, CHX counter 2 and Sm TGR inh 10%.
`Cc1ccc(N(CC(=O)N2CCc3ccccc32)C2=NC(=O)CS2)cc1` gave NS1 function inh -5%, Pf growth 96h 9.3µM*, Shiga toxin inh -18, CHX counter -5 and Sm TGR inh 0%[11.4 µM].
`CS(=O)(=O)NCCc1csc2nc(-c3ccccc3)nn12` gave Sm TGR inh 8%.
`CCCNc1c(NC(=O)C2CCC(C)CC2)c(=O)oc2ccccc12` (stereo not given) gave NS1 function inh 0%, Pf growth 96h inconclusive, Shiga toxin inh -1, Pf growth 48h -10%, CHX counter -2 and Sm TGR inh -20%.
For Cn1c(CSCc2ccc(Cl)cc2)n[nH]c1=S the results were NS1 function inh -4%, Pf growth 96h 34%, Shiga toxin inh -4, Pf growth 48h -10% and CHX counter -1.
COc1ccc(OC)c(CNC(=O)CSc2c3c(nc4cc(Cl)ccc24)CCCC3)c1 was read as Sm TGR inh -1%.
Screening Cc1ccc2c(c1)c1c3n2CCN(C(=O)C2CC2)C3CCC1 (stereo not given) returned NS1 function inh -78%, Pf growth 96h inconclusive, Shiga toxin inh 28, CHX counter 7 and Sm TGR inh 0%.
Screening COC(=O)CN1C(=O)N/C(=C/c2cc(OC)c(OC)cc2C)C1=O returned NS1 function inh -2%, Pf growth 96h inconclusive, Shiga toxin inh -7, Pf growth 48h 9%, CHX counter 3 and Sm TGR inh 2%.
COc1ccc2nc(NC(=O)Nc3cccc4ccccc34)sc2c1 was read as Pf growth 96h 48%, Shiga toxin inh 56, Pf growth 48h -16%, CHX counter 23 and Sm TGR inh -2%.
`CCC(=NCc1cc(OC)cc(OC)c1)c1c(O)n(C2CCCCC2)c(=O)[nH]c1=O` gave NS1 function inh 6%, Pf growth 96h 0.83µM*, Shiga toxin inh 22, Pf growth 48h inconclusive, CHX counter -2 and Sm TGR inh 18%.
Screening CC(=O)Nc1ccc(S(=O)(=O)N2CCC(c3nc4ccccc4[nH]3)CC2)cc1 returned NS1 function inh -5%, Shiga toxin inh 9, Pf growth 48h 8.3µM*, CHX counter 1 and Sm TGR inh 4%.
For Cc1cccc(-c2nnc(SCCC(=O)O)o2)c1 the results were Sm TGR inh -9%.
For CCCc1ccc2oc(C(=O)N3CCC(N4CCCC(O)C4)CC3)c(C)c2c1 (stereo not given) the results were NS1 function inh -1%, Pf growth 96h -8%, Shiga toxin inh 13, Pf growth 48h inconclusive, CHX counter 13 and Sm TGR inh inconclusive.
`Oc1oc(-c2ccccc2)nc1/C=N/c1ccccn1` gave NS1 function inh 2%, Pf growth 96h 12µM*, Shiga toxin inh 10, Pf growth 48h -29%, CHX counter -2 and Sm TGR inh -24%.
For CCc1ccc(S(=O)(=O)/N=C2\C=C(Nc3ccc(O)cc3)C(=O)c3ccccc32)cc1 the results were NS1 function inh 3%, Pf growth 96h inconclusive, Shiga toxin inh 37, Pf growth 48h 0.74µM*, CHX counter 17* and Sm TGR inh -22%.
Screening Oc1ccc(-c2nc3ccccc3s2)c(O)c1 returned NS1 function inh -87%, Pf growth 96h 86%, Shiga toxin inh 92*, Pf growth 48h 171%, CHX counter 40* and Sm TGR inh 1%.
Screening Cc1ccc2oc(C(=O)Nc3cccc(Cl)c3)cc(=O)c2c1 returned Sm TGR inh -3%.
For CCOc1ccc(NC(=O)C2CCCN(S(C)(=O)=O)C2)cc1 (stereo not given) the results were NS1 function inh 0%, Pf growth 96h inconclusive, Shiga toxin inh -2, Pf growth 48h 26%, CHX counter 1 and Sm TGR inh 10%.
